From the supplement of paper PMC12067093, “Discovery and optimisation of a covalent ligand for TRIM25 and its application to targeted protein ubiquitination” (Chemical Science, 2025)
About 21,000 targets were measured; listed, in parts, are those with the largest changes and a random draw of the rest.

Compound: Cc1cc(ccc1-c1ccccc1)C(=O)N1CCCN(CC1)C(=O)CCl [compound 10]
Test: probe-labelled cysteine peptide fold change vs DMSO (competition) (log2 fold change); higher = less target engagement (more negative = stronger competition)
Conditions: 10 µM; THP-1; incubation time: 4 h
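Further: competitive profiling in live THP-1 cells: cysteine peptides tagged with an iodoacetamide desthiobiotin (IA-DTB) probe, intensity after compound treatment relative to DMSO-treated cells.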

Compared with “MAP2K6_P52564_216_TIDAGCK (UniProt P52564)”, “LMAN1_P49257_230_NDYEFCAK (UniProt P49257)” is higher in “probe-labelled cysteine peptide fold change” value: -0.048 for the first, 0.239 for the second.

Compared with “MCM2_P49736_661_FDILCVVR (UniProt P49736)”, “MSI1_O43347_167_VCEIHFHEINNK<|>MSI2_Q96DH6_168_VCEIHFHEINNK (UniProt Q96DH6+O43347)” is lower in “probe-labelled cysteine peptide fold change” value: 0.242 for the first, 0.163 for the second.

Going from MAGT1_Q9H0U3_87_QCVVCK (UniProt Q9H0U3) to “MDN1_Q9NU22_3985_KFEAVLSEPCR (UniProt Q9NU22)”, the “probe-labelled cysteine peptide fold change” value falls from -0.137 to -0.313.

First: MFN1_Q8IWA4_513_LCSDFQEDIVFR (UniProt Q8IWA4)
Second: MACF1_Q9UPN3_3109_EIACGAQSEPFPCMTPRPEGLHYQESDGK (UniProt Q9UPN3)
The “probe-labelled cysteine peptide fold change” value of the first is higher: -0.0991 for the first, -0.348 for the second.

First: LRRK2_Q5S007_1187_FSCIPEAILNLPHLR (UniProt Q5S007)
Second: MCMBP_Q9BTE3_325_LQHINPLLPACLNK (UniProt Q9BTE3)
The “probe-labelled cysteine peptide fold change” value of the first is higher: -0.0375 for the first, -0.451 for the second.

First: MMADHC_Q9H3L0_261+262_HLGFSVDDLGCCK (UniProt Q9H3L0)
Second: MTMR3_Q13615_473_CPVFLQWLDCVHQLQR (UniProt Q13615)
The “probe-labelled cysteine peptide fold change” value of the first is lower: -0.412 for the first, -0.0651 for the second.

Going from “MRC2_Q9UBG0_1234_TTSCDTK (UniProt Q9UBG0)” to “MEFV_O15553_375_KSPGSLSPQPLPQCK (UniProt O15553)”, the “probe-labelled cysteine peptide fold change” value rises from -0.27 to -0.229.

Compared with “MDN1_Q9NU22_2158_CLGEGGK (UniProt Q9NU22)”, “MBTD1_Q05BQ5_288_VSESMQYPFKPCMR (UniProt Q05BQ5)” is higher in “probe-labelled cysteine peptide fold change” value: -0.171 for the first, 0.00855 for the second.

Compared with “MSTO1_Q9BUK6_232_LHFYVEECDYLQGFQILCDLHDGFSGVGAK (UniProt Q9BUK6)”, “MMADHC_Q9H3L0_261_HLGFSVDDLGCCK (UniProt Q9H3L0)” is lower in “probe-labelled cysteine peptide fold change” value: 0.444 for the first, -0.3 for the second.

First: LGALS3_P17931_173_VIVCNTK (UniProt P17931)
Second: MYCBP2_O75592_3241_DTICELCGESHPYPVTYHMR (UniProt O75592)
The “probe-labelled cysteine peptide fold change” value of the first is higher: 0.0884 for the first, -0.0846 for the second.

Going from “MTREX_P42285_430_KMVEEVFSNAIDCLSDEDK (UniProt P42285)” to “MMS19_Q96T76_331_REVFQTASERVEAEGLAALHSLTACLSR (UniProt Q96T76)”, the “probe-labelled cysteine peptide fold change” value falls from -0.306 to -0.452.

First: LRRC8A_Q8IWT6_768+776_GNRLECLPVELGECPLLK (UniProt Q8IWT6)
Second: LYST_Q99698_2223_SEDDSPGDESCPR (UniProt Q99698)
The “probe-labelled cysteine peptide fold change” value of the first is higher: -0.106 for the first, -0.367 for the second.

Compared with “MRPS31_Q92665_356_HFMELVTCGLSK (UniProt Q92665)”, “LRCH4_O75427_283_GSALGDLAPSRPPSFSPCPAEDLFPGHR (UniProt O75427)” is lower in “probe-labelled cysteine peptide fold change” value: 0.0457 for the first, -1.16 for the second.

Going from “MSH6_P52701_687_SELALSALGGCVFYLK (UniProt P52701)” to “LSM2_Q9Y333_26_NDLSICGTLHSVDQYLNIK (UniProt Q9Y333)”, the “probe-labelled cysteine peptide fold change” value rises from 0.05 to 0.109.

Compared with “MRPS18A_Q9NVS2_186_DNVCYSR (UniProt Q9NVS2)”, “LY75_O60449-2_1697_NQCTDHGADMISIHNEEENAFILDTLK (UniProt O60449)” is lower in “probe-labelled cysteine peptide fold change” value: -0.0735 for the first, -0.0829 for the second.

Compared with “MIB1_Q86YT6_103_CAECTNYDLCTVCYHGDK (UniProt Q86YT6)”, “LILRB4_Q8NHJ6_330_SSPAADVQGENFCAAVK (UniProt Q8NHJ6)” is lower in “probe-labelled cysteine peptide fold change” value: 0.0824 for the first, -0.385 for the second.

First: MRC2_Q9UBG0_187_IYGSEEDLCALPYHEVYTIQGNSHGKPCTIPFK (UniProt Q9UBG0)
Second: MYBBP1A_Q9BQG0_890_RYCHDLGER (UniProt Q9BQG0)
The “probe-labelled cysteine peptide fold change” value of the first is lower: -0.0343 for the first, 0.104 for the second.

Compared with “MRI1_Q9BV20_168_VTVLTHCNTGALATAGYGTALGVIR (UniProt Q9BV20)”, “MPC2_O95563_54_WGLVCAGLADMARPAEK (UniProt O95563)” is lower in “probe-labelled cysteine peptide fold change” value: 0.147 for the first, -0.141 for the second.

In the case of “MCTS1_Q9ULC4_144_QHALCVGVMK (UniProt Q9ULC4)”, the “probe-labelled cysteine peptide fold change” value is reported as 0.104.
